Rows were chosen to be rich in hits. Some 1.3% of all compounds tested hit in one or more screens of this group.
NCOA2 inhibitor: inhibits human steroid receptor coactivator 2; Q15596; HEK293 GAL4-SRC2 luciferase reporter, luminescence; inhibition, % at 9 µM; actives 0.17% (n = 370,000); AID 651957;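 active = inhibition above the mean inhibition of all tested compounds plus 3 SD, set per campaign, cut at about 52% in these data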
Gli-Sufu antag: Gli-Sufu pathway antagonism | actives 0.74% (n = 340,000) | Sufu-KO-LIGHT fibroblasts, Gli luciferase reporter luminescence | AID 588413 | inhibition, % at 5 µM;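 active = inhibition above about 55%, limit read from the data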
NR5A2 inv ag: suppresses constitutive activity of human LRH-1; O00482; HEK293T StAR-luciferase reporter, LRH-1 transfected, 24 h; inhibition, % at 3.6 µM; actives 0.13% (n = 360,000);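 active = inhibition above the mean inhibition of all tested compounds plus 3 SD, cut at about 73% in these data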
SRC1 inh: human NCOA1 inhibition; Q15788; HEK293 GAL4-SRC1 luciferase reporter, luminescence; inhibition, % at 3.6 µM; actives 0.12% (n = 360,000); AID 588354;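 active = inhibition above the campaign mean plus 3 SD, with each screening campaign given its own cutoff, cut at about 60% in these data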
NCOA3 inh: human NCOA3 inhibition; inhibition, % at 3.6 µM; actives 0.17% (n = 360,000); Q9Y6Q9; HEK293 GAL4-SRC3 luciferase reporter, luminescence;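 active = inhibition above a per-campaign cutoff, the mean of all compounds plus 3 SD, cut at about 60% in these data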;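 note: higher means less SRC3-driven luciferase light from the GAL4 reporter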
Target sequence (Q9Y6Q9 whole entry, looked up, the tested form may be a part): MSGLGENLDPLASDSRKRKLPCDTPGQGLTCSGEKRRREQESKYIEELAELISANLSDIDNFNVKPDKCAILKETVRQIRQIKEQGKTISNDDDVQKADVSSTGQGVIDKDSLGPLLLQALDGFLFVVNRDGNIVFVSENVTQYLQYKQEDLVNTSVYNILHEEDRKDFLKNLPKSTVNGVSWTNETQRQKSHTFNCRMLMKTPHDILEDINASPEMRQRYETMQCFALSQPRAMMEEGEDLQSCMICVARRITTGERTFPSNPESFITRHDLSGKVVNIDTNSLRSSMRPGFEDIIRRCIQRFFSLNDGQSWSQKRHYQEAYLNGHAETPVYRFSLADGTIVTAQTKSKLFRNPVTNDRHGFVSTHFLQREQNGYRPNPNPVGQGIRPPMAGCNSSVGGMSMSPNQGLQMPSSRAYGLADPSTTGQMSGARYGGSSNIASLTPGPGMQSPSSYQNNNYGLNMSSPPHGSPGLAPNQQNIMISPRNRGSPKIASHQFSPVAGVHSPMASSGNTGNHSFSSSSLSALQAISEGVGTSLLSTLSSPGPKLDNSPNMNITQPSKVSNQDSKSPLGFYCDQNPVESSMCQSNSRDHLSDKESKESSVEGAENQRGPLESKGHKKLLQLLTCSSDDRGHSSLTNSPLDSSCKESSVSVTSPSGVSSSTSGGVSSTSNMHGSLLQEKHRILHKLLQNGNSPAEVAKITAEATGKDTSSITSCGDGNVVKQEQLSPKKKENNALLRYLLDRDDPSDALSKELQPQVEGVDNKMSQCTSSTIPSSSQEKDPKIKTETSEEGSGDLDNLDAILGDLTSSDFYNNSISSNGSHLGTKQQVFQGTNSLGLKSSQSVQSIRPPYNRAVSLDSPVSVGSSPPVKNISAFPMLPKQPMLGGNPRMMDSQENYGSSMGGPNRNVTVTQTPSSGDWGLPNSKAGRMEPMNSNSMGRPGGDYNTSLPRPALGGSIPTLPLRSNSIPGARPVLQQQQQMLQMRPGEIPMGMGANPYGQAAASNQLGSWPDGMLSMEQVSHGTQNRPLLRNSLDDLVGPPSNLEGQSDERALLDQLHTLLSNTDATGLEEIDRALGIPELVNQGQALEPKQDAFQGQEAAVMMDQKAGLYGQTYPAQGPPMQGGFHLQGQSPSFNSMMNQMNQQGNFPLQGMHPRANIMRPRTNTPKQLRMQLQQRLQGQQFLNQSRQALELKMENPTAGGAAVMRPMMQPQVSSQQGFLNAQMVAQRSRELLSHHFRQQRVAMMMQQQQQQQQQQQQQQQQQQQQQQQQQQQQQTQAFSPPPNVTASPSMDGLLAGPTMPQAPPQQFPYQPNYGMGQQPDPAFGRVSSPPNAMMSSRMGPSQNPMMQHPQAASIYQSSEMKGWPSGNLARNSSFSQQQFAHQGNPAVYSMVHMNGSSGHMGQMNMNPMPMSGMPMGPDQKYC
COUP-TFII inh: blocks human COUP-TFII nuclear receptor; P24468; HEK293T NGFI-A luciferase reporter, luminescence; AID 686940; inhibition, % at 8.6 µM; actives 0.7% (n = 370,000);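 active = inhibition above a per-plate cutoff, mean inhibition of test wells between control levels plus 3 SD, cut at about 38% in these data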;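 note: cells cotransfected with COUP-TFII expression vector driving the NGFI-A reporter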
Each line names hits and unclear results; the compound was inactive in the other large screens.

CCCCCc1ccc(OCCOCCn2c[n+](C)c3ccccc32)c(CCCCC)c1	Gli-Sufu antag 87 (no result: NCOA2 inhibitor, COUP-TFII inh)
Cc1nc([N+](=O)[O-])cn1CC(Cl)Cn1cc([N+](=O)[O-])nc1C	none (no result: Gli-Sufu antag, NR5A2 inv ag, SRC1 inh, NCOA3 inh)
O=C(Cc1csc(Nc2nc(=S)[nH]c3ccccc23)n1)NCc1ccc(Cl)cc1	none (no result: NCOA2 inhibitor, Gli-Sufu antag, COUP-TFII inh)
O=[N+]([O-])c1cc(Cl)cc(/C=N\Nc2ccccn2)c1O	Gli-Sufu antag 57
C=CCN=C1NC(c2ccc(Cl)cc2)C(C(=O)OC)=C(C)N1Cc1ccccc1C(F)(F)F (stereo unspecified)	none (no result: Gli-Sufu antag, NR5A2 inv ag, SRC1 inh, NCOA3 inh)
COC(=O)c1cc2c(c3c4cc(F)ccc4n(S(=O)(=O)c4ccc(C)cc4)c13)C(=O)N(c1ccc(OC)cc1)C2	none (no result: Gli-Sufu antag, NR5A2 inv ag, SRC1 inh, NCOA3 inh)
CCOc1ccccc1O[C@H](c1ccccc1)[C@H]1CNCCO1	SRC1 inh 70
CC(C)Oc1cccc(C(=O)C2CCCN(Cc3cnn(C(C)C)c3)C2)c1 (stereo unspecified)	none
O=C(NCCc1c[nH]c2ccccc12)[C@H](Cc1c[nH]c2ccccc12)NC1(C(=O)NC2CCCCC2)CCCCCCC1	none (no result: NCOA2 inhibitor, Gli-Sufu antag, NR5A2 inv ag, SRC1 inh, NCOA3 inh)
COc1cccc2c1C(=N)c1c(O)c3c(c(O)c1C2=O)CC(O)(C(C)=O)CC3OC1CC(N)C(O)C(C)O1 (stereo unspecified)	Gli-Sufu antag 75 (no result: NCOA2 inhibitor, COUP-TFII inh)
c1ccc(CN2CCC(Nc3nc(-c4ccccc4)nc4ccccc34)CC2)cc1	none
CC(=O)c1ccc(OCCCC(=O)Nc2cc(S(=O)(=O)N(C)C)ccc2C)cc1	none
c1ccc2c3c([nH]c2c1)C1(CCCCC1)NCC3	none
NS(=O)(=O)c1ccc(Oc2ccc(S(N)(=O)=O)cc2)cc1	none
S=C(NCc1ccccn1)NN=Cc1ccccn1	Gli-Sufu antag 74
OC1(c2cccc(C(F)(F)F)c2)CCN(c2ncnc3c2[nH]c2ccc(F)cc23)CC1	COUP-TFII inh 47
CCOc1ccc(N(CC(=O)Nc2c(C)n(C)n(-c3ccccc3)c2=O)S(=O)(=O)c2ccc(C)c(C)c2)cc1	none (no result: Gli-Sufu antag, NR5A2 inv ag, SRC1 inh, NCOA3 inh)
CC(=O)c1cccc(NC(=O)CSc2ccc(-c3sc(C)nc3C)nn2)c1	none
O=C(O)Cc1ccc(C(=O)c2ccccc2)s1	none
CN(C)CCCn1c(=S)[nH]c2ccccc2c1=O	none
O=C(NC(CSCc1ccccc1)C(=O)N/N=C/c1ccc(O)cc1O)c1ccc([N+](=O)[O-])cc1 (stereo unspecified)	Gli-Sufu antag 76
O=C(O)CCSc1nc2ccccc2s1	NCOA2 inhibitor 78
CC(=O)Nc1ccc(NC(=O)c2nc(S(=O)(=O)Cc3cccc(C)c3)ncc2Cl)cc1	NCOA2 inhibitor 83
N=c1c2c(-c3ccccc3)c(-c3ccccc3)n(Cc3ccco3)c2ncn1CCCn1ccnc1	NCOA3 inh 68
CCOc1ccc2cc(C(=O)c3ccccc3)c(=O)oc2c1	none
COC(=O)c1ccc2c(c1)C(C)(C)C(/C=C/c1ccc(O)cc1)=[N+]2C	Gli-Sufu antag 66
O=c1c(Br)ccc(Br)cc1Br	NCOA2 inhibitor 58, COUP-TFII inh 53
COc1cc(C=O)ccc1OCCCOc1ccccc1C(=O)O	NCOA2 inhibitor 60
CC(=NNC(=S)SCc1ccccc1)c1ccccn1	Gli-Sufu antag 78
COc1cc([C@@H]2c3cc4c(cc3[C@@H](O[C@@H]3O[C@@H]5CO[C@@H](C)O[C@H]5[C@H](O)[C@H]3O)[C@H]3COC(=O)[C@H]23)OCO4)cc(OC)c1O	Gli-Sufu antag 82, SRC1 inh 80, NCOA3 inh 65
CCOC(=O)C(C(C)=O)c1c(Br)c(O)c(O)c2c(C(=O)c3ccc(C)cc3)coc12 (stereo unspecified)	NCOA3 inh 80
CN1/C(=C\C(=O)COC(=O)c2ccc(O)cc2)C(C)(C)c2ccccc21	none
Cc1ccc2c(c1)N(C)/C(=C/c1cccc[n+]1CCO)S2	none
C=CCN1C(=O)[C@H](CC(=O)NCCC(C)C)[C@@]2(C(=O)OCC)CCCC=C12	none (no result: Gli-Sufu antag, NR5A2 inv ag, SRC1 inh, NCOA3 inh)
O=[N+]([O-])c1ccc2[nH]c3nc4ccccc4nc3c2c1	Gli-Sufu antag 57
CCCCCCCCC[n+]1cccc2c3ccccc3ccc21	NR5A2 inv ag 96, NCOA3 inh 71 (no result: NCOA2 inhibitor, COUP-TFII inh)
CC(C)(C)C1CCC(OC(=O)C[N+]2(C)CCCC2)CC1 (stereo unspecified)	none
O=C(CN1C(=O)c2ccccc2S1(=O)=O)c1ccc(OC(F)F)cc1	Gli-Sufu antag 78 (no result: NCOA2 inhibitor, COUP-TFII inh)
COC(=O)c1cn(NC(=O)c2cc([N+](=O)[O-])ccc2F)c(=O)c2ccccc12	NCOA2 inhibitor 59, NR5A2 inv ag 76, SRC1 inh 70, NCOA3 inh 78
CC(C)(C)c1ccc(C(=O)CCC(=O)OCC(=O)NCCc2ccc(S(N)(=O)=O)cc2)cc1	NCOA2 inhibitor 54
Cc1cccc2c1CCC1CN(Cc3ccccc3)S(=O)(=O)N21 (stereo unspecified)	none (no result: NCOA2 inhibitor, Gli-Sufu antag, NR5A2 inv ag, SRC1 inh, NCOA3 inh)
CCOC(=O)[C@@]12CCCC3=C1N(CCC3)C(=O)[C@H]2CC(=O)NCc1ccccc1	none (no result: Gli-Sufu antag, NR5A2 inv ag, SRC1 inh, NCOA3 inh)
N=C1S/C(=C\c2ccc(-c3cccc(Cl)c3)o2)C(=O)N1c1nccs1	Gli-Sufu antag 88
COC(=O)[C@]12C[C@H](CC(=O)NCc3cccc(C(F)(F)F)c3)C(=O)N(CCC3=CCCCC3)C1=C[C@H](C(C)C)O[C@@H]2C1CC1	none (no result: Gli-Sufu antag, NR5A2 inv ag, SRC1 inh, NCOA3 inh)
CN(c1ccccc1)S(=O)(=O)c1ccc(NC(=O)c2nc(S(C)(=O)=O)ncc2Cl)cc1	NCOA2 inhibitor 56
COC(=O)C1CN(Cc2cn(Cc3ccc(C)cc3)nn2)CCS(=O)(=O)N1Cc1ccc(F)cc1 (stereo unspecified)	none (no result: Gli-Sufu antag, NR5A2 inv ag, SRC1 inh, NCOA3 inh)
CCOC(=O)c1ccc(-c2ccc(N3C(c4cccc(OC)c4)=Cc4ccc(F)cc4C3CC(C)=O)cc2)cc1F (stereo unspecified)	NCOA2 inhibitor 60 (no result: Gli-Sufu antag, SRC1 inh, NCOA3 inh)
C/C(=N\Nc1ccc2nncn2n1)c1ccccn1	Gli-Sufu antag 74, SRC1 inh 73, NCOA3 inh 76
COC(=O)[C@]12C[C@H](CC(=O)NCCc3ccccc3OC)C(=O)N(Cc3ccc4c(c3)OCO4)C1=C[C@H](C(C)C)O[C@@H]2C1CC1	none (no result: Gli-Sufu antag, NR5A2 inv ag, SRC1 inh, NCOA3 inh)
CN(C)CCN1C(=O)c2cccc3cc([N+](=O)[O-])cc(c23)C1=O	Gli-Sufu antag 69, NR5A2 inv ag 82
CC(=NNc1nc2ccccc2o1)c1cc2ccccc2cn1	Gli-Sufu antag 92, SRC1 inh 65, NCOA3 inh 70
CC(C)(C)c1ccc(Cn2c(=N)n(CC(O)c3ccco3)c3ccccc32)cc1 (stereo unspecified)	Gli-Sufu antag 65 (no result: NCOA2 inhibitor, COUP-TFII inh)
C=CS(=O)(=O)c1ccc(Oc2ccc(S(=O)(=O)C=C)cc2)cc1	NCOA2 inhibitor 70, COUP-TFII inh 75
Cc1cc(C(=O)COc2cccnc2[N+](=O)[O-])c(C)n1-c1ccccc1	SRC1 inh 69, NCOA3 inh 66
CCOC(=O)CC[C@@]1(C(=O)OCC)C[C@@H](CC(=O)N2CCSCC2)C(=O)N2CCCC=C21	none (no result: Gli-Sufu antag, NR5A2 inv ag, SRC1 inh, NCOA3 inh)
CCOC(=O)[C@@]12CCC3=C1N(CCC3)C(=O)[C@H](CC(=O)NCc1ccccc1)C2	none (no result: Gli-Sufu antag, NR5A2 inv ag, SRC1 inh, NCOA3 inh)
